Assay results published in PubChem BioAssay (NCI).
This is part of a sample that, as a whole, favours compounds with a hit. Of some 83,000 tested, about 20% had one in any assay.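 Step 1: grow cells in 96-well plates. Step 2: add test compound at a single concentration. Step 3: incubate 48 h. Step 4: record percent growth.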 Values without a mark were called inactive. Active and inactive are the calls of the source. How the source made its calls: active means growth percent below 10; inactive means the rest.

Legend:
Experiment in all cases: NCI-60 one-dose screen, 48 h (100 = growth as untreated, 0 = no growth, -100 = all killed)
Details in all cases: 10 µM unless noted
SR leukemia = test system: SR leukemia
RPMI-8226 leukemia = test system: RPMI-8226 leukemia
OVCAR-8 ovarian = test system: OVCAR-8 ovarian
OVCAR-5 ovarian = test system: OVCAR-5 ovarian
OVCAR-4 ovarian = test system: OVCAR-4 ovarian
SK-OV-3 ovarian = test system: SK-OV-3 ovarian
IGROV1 ovarian = test system: IGROV1 ovarian
OVCAR-3 ovarian = test system: OVCAR-3 ovarian
HS 578T breast = test system: HS 578T breast
NCI/ADR-RES ovarian = test system: NCI/ADR-RES ovarian
T-47D breast = test system: T-47D breast
BT-549 breast = test system: BT-549 breast
MDA-MB-435 melanoma = test system: MDA-MB-435 melanoma
SW-620 colon = test system: SW-620 colon
MCF7 breast = test system: MCF7 breast
HCT-116 colon = test system: HCT-116 colon
HCC-2998 colon = test system: HCC-2998 colon
KM12 colon = test system: KM12 colon

| Compound | growth (SR leukemia) | growth (RPMI-8226 leukemia) | growth (OVCAR-8 ovarian) | growth (OVCAR-5 ovarian) | growth (OVCAR-4 ovarian) | growth (SK-OV-3 ovarian) | growth (IGROV1 ovarian) | growth (OVCAR-3 ovarian) | growth (HS 578T breast) | growth (NCI/ADR-RES ovarian) | growth (T-47D breast) | growth (BT-549 breast) | growth (MDA-MB-435 melanoma) | growth (SW-620 colon) | growth (MCF7 breast) | growth (HCT-116 colon) | growth (HCC-2998 colon) | growth (KM12 colon) |
| --- | --- | --- | --- | --- | --- | --- | --- | --- | --- | --- | --- | --- | --- | --- | --- | --- | --- | --- |
| Nc1nc2c([nH]1)c1[nH]c3ccccc3c1c1[nH]c3ccccc3c21 | -24.9% (active) | -22.7% (active) | 57.5% | 85.9% | 66.8% | 86.1% | 58.9% | 36.6% | 47.2% | 86.5% | 32.4% | 64.6% | 1.06% (active) | -31.5% (active) | 13.6% | -47.9% (active) | -70.6% (active) | 39.5% |
| COc1ccc(C(=O)C2C(c3ccc(OC)cc3)CN(C)C23C(=O)Nc2ccccc23)cc1 (stereo not given) | 98% | 88.6% | 95.5% | 88.6% | 83.6% | 91.4% | 80.8% | 97.8% | 93.2% | 76.7% | 85.8% | 105% | 97.6% | 95.2% | 98.8% | 84.4% | 88.4% | 93.9% |
| CC1(C)CC[C@]2(c3nnc(-c4ccncc4)o3)CC[C@H]3C(=CC[C@H]4[C@@]3(C)CC[C@H]3C(C)(C)C(=O)CC[C@]43C)[C@@H]2C1 | 17% | 19.2% | 86.9% | 96.1% | 70.1% | 82.9% | 71.9% | 45% | 82.4% | 82% | 67.4% | 88.1% | 78.2% | 59% | 53.5% | 29% | 75.3% | 70% |
| COc1cnc2c(c1)C(=O)c1c-2n(CCCNCCO)c(=O)c2ccncc12 | -4.25% (active) | -4.03% (active) | -6.28% (active) | -0.667% (active) | -4.81% (active) | 6.1% (active) | 15.6% | 8.44% (active) | 23.5% | 58.8% | -4.8% (active) | 19% | 5.96% (active) | 9.91% (active) | 0.768% (active) | -49.8% (active) | 26.4% | 6.99% (active) |
| Cc1ccc(Sc2nnc(/N=C3\C(=O)Nc4ccccc43)s2)cc1 | 91.4% | 94.8% | 101% | 102% | 113% | 110% | 88.6% | 106% | 97.5% | 101% | 107% | 116% | 103% | 96.2% | 101% | 104% | 116% | – |
| N#Cc1cccc(NC(=O)c2oc3ccccc3c2-c2cnn(-c3ccccc3)c2)c1 | 3.02% [50 µM] (active) | -16.2% [50 µM] (active) | 76.4% [50 µM] | 83.8% [50 µM] | 89.1% [50 µM] | 78% [50 µM] | 92.6% [50 µM] | 104% [50 µM] | 89.3% [50 µM] | 77.2% [50 µM] | 49.6% [50 µM] | 72.5% [50 µM] | 97.9% [50 µM] | 89% [50 µM] | 57.3% [50 µM] | 70.9% [50 µM] | 71.1% [50 µM] | 81.5% [50 µM] |
| C#COc1cccc(Nc2ncnc3ncc(NC(=O)CCl)cc23)c1 | 16.2% [6.25 µM] | 52.9% [6.25 µM] | 10.3% [6.25 µM] | 31.5% [6.25 µM] | 32.6% [6.25 µM] | 53.1% [6.25 µM] | -42.4% [6.25 µM] (active) | -56.4% [6.25 µM] (active) | 43.4% [6.25 µM] | 12% [6.25 µM] | 30.5% [6.25 µM] | 28.6% [6.25 µM] | 17.1% [6.25 µM] | -55.1% [6.25 µM] (active) | -0.408% [6.25 µM] (active) | -32.6% [6.25 µM] (active) | 51.5% [6.25 µM] | 15.7% [6.25 µM] |
| OCc1cccc(-c2ccc3ncc(-c4nc(NC5CC5)ncc4F)n3c2)c1 | -13.5% (active) | -29.8% (active) | -2.83% (active) | -9.98% (active) | -1.5% (active) | 14% | -13.3% (active) | -1.89% (active) | -29.8% (active) | -3.01% (active) | -2.9% (active) | -7.54% (active) | -31.7% (active) | 0.326% (active) | -19.3% (active) | 1.41% (active) | -0.971% (active) | – |
| N#Cc1c(-c2cccs2)cc(-c2cccnc2)[nH]c1=O | 95.9% | 98.6% | 97.9% | 96.9% | 118% | 97.2% | 108% | 104% | 102% | 103% | 103% | 102% | 102% | 101% | 92.4% | 104% | 114% | – |
| C=C1C(=O)O[C@H]2[C@H]1CC/C(COC(=O)CSCCSCC(=O)OC/C1=C/CC[C@@]3(C)O[C@H]3[C@H]3OC(=O)C(=C)[C@@H]3CC1)=C\CC[C@@]1(C)O[C@@H]21 | -22.6% (active) | -29.7% (active) | 4.46% (active) | 21.8% | 40.4% | 89.3% | -9.6% (active) | -12.1% (active) | 32.6% | 59.5% | 29.5% | -16.3% (active) | 34.3% | 2.85% (active) | 18.1% | -31.6% (active) | 25.8% | – |
| Brc1ccc2[nH]cc(-c3nonc3-c3c[nH]c4ccccc34)c2c1 | 28.1% | 48.7% | 47% | 48.9% | 46.1% | 60.5% | 43.6% | 45.4% | 52.8% | 42.6% | 5.65% (active) | 73.9% | 47.1% | 60.4% | 29.3% | 36.9% | 21.5% | 16% |
| C#Cc1ccc(NC(=O)c2ccc(/C=C/C(=O)c3nccn3C)cc2)cc1 | -18.8% (active) | -25.9% (active) | 5.61% (active) | -61.6% (active) | 9.83% (active) | 18.7% | -37.3% (active) | -86% (active) | 33.1% | -7.85% (active) | 0.0135% (active) | -78.5% (active) | -44.7% (active) | -73.3% (active) | -45.4% (active) | -62.6% (active) | -89.2% (active) | -64.1% (active) |
| C=C1CC[C@@H]2[C@](C)(COC(C)=O)[C@H](OC(C)=O)CC[C@@]2(C)[C@@H]1CC(Sc1ccccc1)C1=CCOC1=O (stereo not given in full) | 2.9% (active) | -4.72% (active) | 11.9% | 39.8% | 100% | 57.7% | 25.2% | -84.2% (active) | 54.2% | 10.1% | 7.94% (active) | -22.6% (active) | 101% | 0.833% (active) | 2.14% (active) | -34.6% (active) | 44.7% | – |
| COc1cc(-c2nc3cc(Cl)c(Cl)cc3[nH]2)ccc1OCC(=O)N=Nc1c(O)[nH]c2ccc([N+](=O)[O-])cc12 | 23.9% | 101% | 69.3% | 105% | 71.7% | 77% | 87.1% | 36.1% | 68.2% | 109% | 66.6% | 98.8% | 81.9% | 82.7% | 74% | 42.6% | 71.8% | – |
| O=C1/C(=C\c2cn(-c3ccccc3)nc2-c2ccc(-c3cccs3)cc2)CCc2ccccc21 | 15.9% | 52.2% | 82.5% | 94.9% | 75.1% | 86.7% | 56.5% | 47.3% | 81.8% | 35.5% | 66.4% | 70% | -24.6% (active) | 41.9% | 38.3% | 43.7% | 79.8% | 49.4% |
| CSc1nc2sc3c(c2c(=O)n1-c1ccc([N+](=O)[O-])cc1)CCCCC3 | 85.4% | 99.4% | 73% | 87.8% | 82.4% | 69.5% | 84.8% | 103% | 82.3% | 89.6% | 89% | 102% | 97% | 95.4% | 86.2% | 84.4% | 104% | 101% |
| Cc1nc2c(=O)[nH]c(SCC(=O)Nc3cccc(F)c3)nc2[nH]c1=O | 132% | 110% | 103% | 103% | 101% | 115% | 108% | 111% | 101% | 107% | 97.1% | 104% | 103% | 101% | 92.7% | 103% | 104% | 105% |
